# Data taken from PubChem BioAssay (NCI).
# The panel holds about 83,000 compounds, 20% with a hit somewhere; the sample as a whole holds those more often.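 Treatment: one concentration, 48 hours, 96-well format. Scoring: percent growth, with anything below 10 considered active.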 A number with no mark means an inactive call. Active and inactive are the calls of the source.
# Legend:
# Assay in all cases: NCI-60 one-dose screen, 48 h (100 = growth as untreated, 0 = no growth, -100 = all killed)
# RPMI-8226 leukemia = details: 10 µM unless noted
# OVCAR-8 ovarian = details: 10 µM unless noted
# OVCAR-5 ovarian = details: 10 µM unless noted
# OVCAR-4 ovarian = details: 10 µM unless noted
# SK-OV-3 ovarian = details: 10 µM unless noted
# IGROV1 ovarian = details: 10 µM unless noted
# OVCAR-3 ovarian = details: 10 µM unless noted
# HS 578T breast = details: 10 µM
# NCI/ADR-RES ovarian = details: 10 µM unless noted
# T-47D breast = details: 10 µM unless noted
# BT-549 breast = details: 10 µM unless noted
# MDA-MB-435 melanoma = details: 10 µM unless noted
# SW-620 colon = details: 10 µM unless noted
# MCF7 breast = details: 10 µM unless noted
# HCT-116 colon = details: 10 µM unless noted
# HCC-2998 colon = details: 10 µM unless noted
# KM12 colon = details: 10 µM unless noted
# SR leukemia = details: 10 µM unless noted
SMILES,growth (RPMI-8226 leukemia),growth (OVCAR-8 ovarian),growth (OVCAR-5 ovarian),growth (OVCAR-4 ovarian),growth (SK-OV-3 ovarian),growth (IGROV1 ovarian),growth (OVCAR-3 ovarian),growth (HS 578T breast),growth (NCI/ADR-RES ovarian),growth (T-47D breast),growth (BT-549 breast),growth (MDA-MB-435 melanoma),growth (SW-620 colon),growth (MCF7 breast),growth (HCT-116 colon),growth (HCC-2998 colon),growth (KM12 colon),growth (SR leukemia)
Fc1ccc(-c2nnc(N3CCOCC3)c3ccccc23)cc1,111%,111%,108%,112%,109%,104%,109%,114%,109%,102%,81.4%,86.6%,100%,155%,87.9%,110%,109%,
C=CCn1c(SCC(=O)Nc2ccc(C(=O)/C=C/c3ccc(Cl)cc3)cc2)nnc1-c1ccc(Cl)cc1,17.2%,87.9%,104%,94.8%,92%,79.5%,89.1%,84.8%,80.5%,76%,82.5%,96.7%,97.9%,43.2%,-17.8% (active),90.4%,94.2%,
CC1(C)C2CCC(O)(C(=O)O)C1C2 (configuration not stated),114%,112%,112%,99.2%,103%,95.8%,118%,115%,116%,96.1%,104%,99.1%,115%,95.7%,117%,118%,118%,
Cc1c(-c2ccc(-c3ccccc3F)cc2)nc2ccc(F)cc2c1C(=O)O,23.3%,,34.8%,,65.1%,44.6%,55.9%,67%,49.6%,59.2%,45.5%,34.9%,38.9%,28.4%,21%,37.7%,35.2%,23.4%
COc1cc(C2CC(c3ccc(Nc4ccnc5cc(Cl)ccc45)cc3)=NN2c2ccccc2)cc(OC)c1OC (configuration not stated),49.7%,81.2%,86.4%,,90.3%,106%,86.7%,72.4%,,67.7%,82.3%,6.36% (active),50.2%,48%,54.9%,67.7%,47.9%,24.8%
C#CC[C@@H]1C[C@]2(C)[C@H]3CC[C@@H]4[C@H]5C(C(=C)C)CC[C@]5(C(=O)NCCCCN)CC[C@@]4(C)[C@]3(C)CC[C@H]2C(C)(C)[C@H]1OC(C)=O (some centres not stated),-39.1% (active),-47.5% (active),-87.3% (active),,111%,-59% (active),-87.3% (active),-26.2% (active),-53.4% (active),,41.2%,-92.2% (active),-66.8% (active),,-85.7% (active),-11.1% (active),-66.8% (active),-7.19% (active)
CCCCCc1c(C)[nH]c(/C=C2\N=C(c3ccc[nH]3)C=C2CC)c1C,-63.7% (active),-65.2% (active),-95.5% (active),-89.8% (active),-95.5% (active),-63.3% (active),-97.5% (active),-27.5% (active),-78.8% (active),-75% (active),-96.6% (active),-77.9% (active),-92.6% (active),-85.3% (active),-95.4% (active),-90.4% (active),-91.4% (active),
CC1=C(C(=O)Nc2ccc(F)cc2)C(c2ccccc2)C2=C(CC(C)(C)CC2=O)N1 (configuration not stated),41.3%,73.3%,90.7%,58.7%,97.2%,84.3%,70%,82.5%,79.7%,63.6%,91.1%,90.3%,89.7%,67.1%,73.6%,103%,84.5%,
CCCN(CCC)CC(O)COc1ccccc1C(=O)Nc1ccccc1 (configuration not stated),71.4%,84.3%,115%,,67.4%,113%,50.3%,80.9%,,97.1%,87.1%,-21.1% (active),36.9%,79.9%,50.6%,79.6%,48.3%,28.7%
CC(=O)N(C)c1ccc(Nc2cc(C)[nH]c3ccc4ncnc4c23)cc1,56.2%,,63.5%,77.9%,74.3%,1.11% (active),76.3%,75.1%,101%,47.5%,61.6%,81.3%,45.5%,28.3%,19.2%,26.9%,67.6%,11.1%
Cc1c(C)c(C)c([N+](=O)[O-])c([N+](=O)[O-])c1C,119%,102%,84.5%,,111%,122%,98.5%,96.5%,99.4%,,101%,88.6%,106%,97%,109%,103%,98.1%,99.8%
Nc1nc(N)c2c(n1)NC(c1sc(Cl)nc1Cl)CC(c1ccccc1)=N2 (configuration not stated),45.3%,60.7%,76.7%,,74%,50.5%,40.4%,48.1%,,43.6%,44.5%,2.29% (active),19.3%,31.3%,21.4%,74.3%,47.9%,19.9%
COc1cc2c(cc1I)-c1c(cc(OC)c(OC)c1OC)CC[C@@H]2NC(C)=O,35.5%,24.6%,36%,40.8%,10.3%,9.96% (active),17.3%,-21.4% (active),-19.2% (active),55.3%,47.7%,-8.3% (active),10.3%,11.3%,6.59% (active),0.415% (active),7.62% (active),
N#Cc1ccc(NC(=O)Nc2nc3ccc(OC(F)(F)F)cc3s2)cc1,-9.16% (active),8.91% (active),16%,,0.444% (active),13.2%,28.9%,,-13.8% (active),-10.3% (active),,-25.6% (active),13.6%,6.26% (active),-3.77% (active),-5.67% (active),10.5%,-38.4% (active)
Clc1ncnc2scc(C3COc4ccccc4O3)c12 (configuration not stated),95.7%,92.8%,94.4%,92.8%,115%,121%,106%,92.3%,109%,78.2%,70%,97.5%,93.3%,76.7%,86.2%,87.7%,104%,
CSCCC1NC(=O)C(C(C)=Nc2ccccc2)=C1O (configuration not stated),115%,111%,120%,100%,101%,103%,117%,105%,104%,103%,105%,95.4%,104%,91.3%,107%,113%,79.3%,
N#CC1=C(N)Oc2nc[nH]c(=O)c2C1c1cccs1 (configuration not stated),100%,98.3%,100%,90.9%,105%,111%,108%,112%,113%,95.2%,103%,101%,102%,97.1%,106%,114%,108%,
O=C(Nc1cnc(C(F)(F)F)cn1)c1cc(Cl)ccc1O,-21.7% (active),4.89% (active),28.3%,14%,-5.59% (active),23.8%,15.6%,8.53% (active),8.26% (active),-13.2% (active),-21.3% (active),5.89% (active),10.9%,6.48% (active),1.13% (active),14.6%,3.91% (active),
C=CCN(CCOC(=O)c1ccc([N+](=O)[O-])cc1)CCOC(=O)c1ccc([N+](=O)[O-])cc1,94.3%,98.7%,102%,99.5%,99.2%,88.1%,104%,101%,96.8%,90.5%,100%,107%,100%,96.3%,96.2%,105%,103%,
CCCCC(CCc1ccccn1)C(=O)c1ccccc1 (configuration not stated),106%,112%,109%,110%,110%,101%,116%,112%,104%,100%,108%,111%,112%,105%,109%,111%,136%,
COc1ccc(/C=C/C(=O)c2ccc(NC(=O)CSc3nnc(-c4ccc(OC)cc4)n3-c3ccccc3)cc2)cc1,77.5%,92.2%,108%,100%,100%,111%,103%,91.2%,102%,92.9%,99.7%,98.3%,102%,77.1%,4.27% (active),104%,102%,
Cc1ccc(NC(=O)c2[nH]c(SCCN(C)C)nc2-c2ccc(F)cc2)cc1Nc1ccc2ncn(C)c(=O)c2c1,40.8%,70%,42.6%,70.8%,88.4%,39.8%,78.9%,60.6%,93.2%,76.8%,85.2%,44.6%,51.8%,70%,21%,49.9%,49.6%,
O=C(CSc1ccc(Cl)cc1)Nc1ccc(-c2nc3ccccc3s2)c(Cl)c1,38.5%,50.8%,99.1%,57.6%,94.7%,69.4%,-10.9% (active),79.1%,62%,34.4%,95.2%,77.9%,65.9%,47.7%,19.7%,81.1%,23%,
COc1ccc(C2C=C(c3ccc(Cl)cc3)N=C3SC=CN32)cc1 (configuration not stated),94.6%,104%,121%,97.4%,111%,113%,132%,93.1%,104%,104%,90.3%,107%,97.7%,96.1%,104%,119%,112%,
COc1ccc(OC)c(Nc2nc(-c3c(C)nc4sccn34)cs2)c1,41.9%,74.5%,97.9%,78%,103%,90.8%,94.7%,73.1%,77.8%,26.3%,84.8%,66.1%,84.2%,39.1%,84.6%,91.3%,69.2%,
Oc1ccc(CCCCCCc2ccc(O)cc2)cc1,64.7%,44.1%,86.1%,50%,71.5%,60.4%,83.1%,103%,33.3%,65%,50.3%,71.4%,58.1%,35.9%,66.8%,92.3%,59%,
COc1ccc2c(c1)CCCC21C(=O)Nc2ccccc21 (configuration not stated),96.9%,95.5%,106%,98.8%,100%,102%,69.6%,107%,104%,85.2%,101%,101%,107%,95.7%,102%,112%,97.5%,
O=C(Nc1ccc(Cl)c(C(F)(F)F)c1)c1ccc(Nc2ccc(Cl)nn2)cc1,38.3%,55.2%,76.7%,42.2%,85.3%,87.6%,66.8%,85.7%,61.1%,28.6%,37.2%,80.2%,96.8%,53%,53.5%,67.4%,51.1%,
